# The list is not random: actives were taken first. Their share in the collection is about 2.4%.
# TDP1 block: TDP1 (human) enzyme inhibition | Q9NUW8 | recombinant TDP1, AlphaScreen DNA substrate cleavage | Potency, µM (titrated, usually from 130 µM), for the others: at the top dose activity change, negative = inhibition, actives largely listed as inhibitors | actives 0.28% (n = 350,000); further: on the % scale 0 is the no-effect control and ±100 the full control effect; nearly all actives have a fitted effect of over 40% in size
#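 AlphaScreen read-out: signal falls as enzyme removes the 3' tyrosine-FITC from a 5'-biotinylated DNA oligo (15 nM, 5 min, RT). Enzyme was E. coli-made recombinant Tdp1 at 1 nM, exposed to compound for 15 min beforehand; beads 10 ug/ml, 10 min.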
# POLB inh: DNA polymerase beta (human) inhibition | P06746 | Pol beta primer extension/strand displacement, fluorescence kinetic | Potency, µM (series often up to 114 µM), for inactives: top-dose activity change, negative = inhibition, usual class: inhibitors | actives 1.3% (n = 340,000); further: on the % scale 0 is the no-effect control and ±100 the full control effect
#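 Values derive from four-parameter Hill fits of normalized kinetic data: reads at 0 and 10 min following addition of 50 nM substrate to 10 nM Pol beta preincubated 15 min with compound.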
# POLI inh: DNA polymerase iota (human) inhibition. Potency, µM (top dose mostly 115 µM), without a hit: at the top dose activity, negative = inhibition, actives largely listed as inhibitors. actives 1% (n = 390,000). Pol iota fluorescent replication assay, 10 min. Q9UNA4
#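 Pol iota at 10 nM preincubated 15 min with compounds at room temperature; reaction started with fluorescent substrate, 50 nM final. Fluorescence read kinetically at 0 and 10 min; buffer-only wells as negative control.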
# POLK inh: blocks human DNA polymerase kappa activity; Q9UBT6; purified Pol kappa, fluorescent DNA synthesis assay, 10 min; Potency, µM (titrated, usually from 107 µM), for inactives: at the highest dose activity, negative = inhibition, usual class: inhibitors; actives 0.53% (n = 400,000); AID 588579; further: on the % scale 0 is the no-effect control and ±100 the full control effect
#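 Pol kappa 10 nM + cpd, 15 min RT; start w/ substrate 50 nM final; fluorescence kinetic read, 0 and 10 min. Neg ctrl: buffer, no enzyme.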
# POLH inh: inhibitors of human DNA polymerase eta; actives 1.2% (n = 390,000); Q9Y253; Potency, µM (doses to about 114 µM), without a hit: at the top dose activity change, negative = inhibition, most hits filed as inhibitors; AID 588591; recombinant Pol eta, fluorescent DNA replication assay; further: on the % scale 0 is the no-effect control and ±100 the full control effect
#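 Pol eta (10 nM) was preincubated with compounds for 15 min at room temperature, after which fluorescent replication substrate (50 nM final) was added to start the reaction. Fluorescence was read kinetically at 0 and 10 min.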
# FEN1 inh-1: inhibitors of human flap endonuclease 1. AID 588795. Potency, µM (titrated, usually from 114 µM), without a hit: top-dose activity change, negative = inhibition, hits mostly inhibitors. P39748. actives 0.35% (n = 390,000). Recombinant FEN1 flap cleavage, fluorescence, 15 min; further: on the % scale 0 is the no-effect control and ±100 the full control effect; nearly all actives have a fitted effect of over 65% in size
# Target sequence (P39748 whole entry, looked up): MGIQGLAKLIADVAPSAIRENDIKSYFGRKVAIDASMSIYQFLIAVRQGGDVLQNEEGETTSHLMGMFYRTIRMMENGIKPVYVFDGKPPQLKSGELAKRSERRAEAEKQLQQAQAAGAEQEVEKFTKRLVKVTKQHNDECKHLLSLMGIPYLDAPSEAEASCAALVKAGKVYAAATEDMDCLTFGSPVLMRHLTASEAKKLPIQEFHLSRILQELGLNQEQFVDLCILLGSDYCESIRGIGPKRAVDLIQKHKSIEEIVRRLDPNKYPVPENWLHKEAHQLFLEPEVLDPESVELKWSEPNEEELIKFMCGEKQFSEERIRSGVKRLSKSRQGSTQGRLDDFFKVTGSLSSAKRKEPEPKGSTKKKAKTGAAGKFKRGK
#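 Quantitative HTS format: each compound was titrated, incubated with 10 nM nuclease for 15 min at room temperature, then challenged with flap substrate at 50 nM final. Signal change over 15 min gave concentration–effect curves.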
# FEN1 inh-2: FEN1 inhibition, cherry-pick retest | actives 79% (n = 880) | shares compounds with FEN1 inh-1 | Potency, µM, usual class: inhibitors | AID 720498 | FEN1 flap cleavage, TAMRA/BHQ2 fluorogenic DNA substrate; further: nearly all actives have a fitted effect of over 60% in size
# * marks the source's active call; other numbers are inactive results; u = inconclusive; x = no result shown; [ ] = dose if it differs, or a comment. The call rests on the fitted dose curve; in most records, active means well fitted curve in the direction sought with a large enough effect; inconclusive means small, poorly fitted or top-dose-only effect, or another doubt; inactive means no such curve, though single readings can be large; an effect the other way counts as inactive or inconclusive. Potency means the concentration at half of the fitted maximal effect.
SMILES,TDP1 block,POLB inh,POLI inh,POLK inh,POLH inh,FEN1 inh-1,FEN1 inh-2
COc1ccc2c(C)cc(SCC(=O)Nc3cc(C(N)=O)cc(C(N)=O)c3)nc2c1,-3%,25µM*,35µM*,-15%,50µM*,u,u
c1nc(NCCc2cnc[nH]2)c2cc(-c3ccc4c(c3)OCO4)ccc2n1,9%,x,x,x,x,x,x
CCOc1ccc(Br)cc1C1=NN(C(C)=O)C(c2ccc([N+](=O)[O-])s2)O1 (stereo not given),x,18µM*,50µM*,-47%,50µM*,u,6.7*
COc1ccccc1/C=C/C=N/n1c(-c2ccco2)n[nH]c1=S,1%,1%,37%,-13%,-18%,-3%,x
CC(=O)Nc1sc2c(c1-c1nc3ccccc3o1)CCN(C(C)C)C2,x,x,x,x,x,x,30*
Cc1c2ccncc2cc2c1[nH]c1ccccc12,x,x,u,-35%,-21%,18µM*,17*
COc1cccc(C2c3c(ncn(CCCN4CCOCC4)c3=N)Oc3ccc4ccccc4c32)c1 (stereo not given),x,x,x,x,x,x,38*
CCn1nc(C)c2c(-c3ccccc3)cc(=O)n(C(C)C(=O)NCc3cccc(OC)c3)c21 (stereo not given),6%,1%,0%,0%,-5%,-21%,x
COc1ccc2c(c1)c(/C=C/c1cc[n+](C)cc1)cn2C,x,89µM*,u,-19%,-15%,u,43*
O=C1/C(=C\c2ccc(-c3ccccc3Cl)o2)SC(=S)N1CC1CCCO1 (stereo not given),9%,-1%,3%,-17%,-1%,2%,x
COc1ccc(OC)c(Nc2nc(NCCCN(C)C)nc(N)c2[N+](=O)[O-])c1,3%,35µM*,32µM*,u,50µM*,13µM*,48*
COc1cc(C(=O)N(CCCN(C)C)c2nc3c(OC)cccc3s2)cc(OC)c1OC,-1%,42%,3%,-1%,-10%,-13%,x
CCc1ccc(-n2c(=O)c3ccccc3n(CC(=O)NCCc3ccc(OC)c(OC)c3)c2=O)cc1,5%,15%,-6%,-17%,-8%,-14%,x
Cc1c(C2=CCN(S(=O)(=O)c3ccc(Br)cc3)CC2)c2ccccc2n1CC(=O)N1CCCC1,1%,25%,22%,-3%,3%,-17%,x
Cc1ccccc1CN1CCc2nc(N3CCN(c4ncccn4)CC3)ncc2C1,6%,10%,-23%,-11%[60.1 µM],-6%,u,67*
O=C(Nc1cccc(Cl)c1)c1cc2c(=O)n3ccccc3nc2s1,1%,18%,14%,9%,-14%,-5%,x
CCCCN(CC)CCCNC(=O)c1cc2c(-c3ccc(OC)c(OC)c3)nn(C)c2s1,-2%,3.5µM*,u,-23%,u,35µM*,34*
CCOC(=O)c1c(CSc2ccccc2)n(C)c2cc(Br)c(OCC(O)CNC(CO)(CO)CO)cc12 (stereo not given),0%,u,u,-25%,u,45µM*,43*
COc1ccc(NC(=O)CSc2nnc3ccc(-c4cccnc4)nn23)cc1,x,x,19%,3%,-18%,-6%,x
CCN(CC)c1ccc(/C=C/c2cccc[n+]2C)c(OC)c1,x,50µM*,43%,-33%,-27%,u,27*
CN(C)S(=O)(=O)c1cccc(NC(=O)COC(=O)c2ccc([N+](=O)[O-])o2)c1,4%,-16%,10%,-17%,u,50µM*,19*
Cc1ccc(C(=O)N/N=C/c2ccc(-c3ccccc3[N+](=O)[O-])o2)cn1,5%,4%,41%,-8%,u,-20%,x
COc1ccccc1C(C)NCC(=O)c1c(C)[nH]c2ccccc12 (stereo not given),x,x,20%,-18%,x,1%,x
COc1cc2nc(NCCCN3CCN(C)CC3)n3nc(-c4ccccc4)nc3c2cc1OC,x,25µM*,u,u,u,20µM*,12*
CCOc1ccc2nc(NC3=NC(c4ccc(OC)cc4)CC(=O)N3)nc(C)c2c1 (stereo not given),6%,33%,14%,-12%,-24%,79µM*,76*
C=CCOc1ccccc1/C=c1\sc2nc(-c3oc4ccccc4c3C)nn2c1=O,x,x,-16%[58.9 µM],-1%,-11%,-3%,x
O=[N+]([O-])c1c(Cl)cc(Cl)cc1Cl,4%,x,x,x,x,x,x
COC(=O)CCC(=O)OC1(C)C(=O)C=C2C=C(C3CC3)N(Cc3ccc4c(c3)OCO4)C=C2C1=O (stereo not given),8%[21 µM],-1%,u,-16%,8%,-2%,x
CN(C)c1ccc(C=c2c3ccccc3n3c2c2c([n+]3C)CCCC2)cc1,x,x,-27%,-28%,u,22µM*,30*

# Screening results (PubChem)
